Counter-ions that a name gives are not always drawn. ± gives the uncertainty stated by the source.

For this experiment, the system named is THP-1. The experiment is described as follows: CD54 surface expression induction over DMSO control (% over DMSO); higher = stronger dendritic cell activation. To be noted: exposure time: 24 h. The method, then:
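hCLAT-like CD54 and CD86 surface expression on THP1 cells after 24 h exposure at a single concentration (highest non-cytotoxic concentration, or 100-200 µM if not cytotoxic). Flow cytometry (iQue) was run on 5,000 live cells.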
For the compound `Nc1ccc(/N=N/c2ccccc2)c(N)n1` [Phenazopyridine hydrochloride] (100 µM), the “CD54 surface expression induction” value was -3.19 ± 0.03.
For `Cc1cccc(N(C)C(=S)Oc2ccc3c(c2)C2CCC3C2)c1` (stereo not given) [Tolciclate] (100 µM), the “CD54 surface expression induction” value was 1.18 ± 1.2.
To `C=CC(C)(CCC=C(C)C)OC(=O)CC(C)C` (stereo not given) [Linalyl isovalerate] (200 µM) belongs 16.3 ± 11; to `O=c1n(CC2CO2)c(=O)n(CC2CO2)c(=O)n1CC1CO1` (stereo not given) [Triglycidyl isocyanurate] (10 µM), 4 ± 1.7; to `NC(=S)NC(N)=S` [2,4-Dithiobiuret] (200 µM), 15.9 ± 2.6.

The values are drawn from the supplement of paper PMC10933113.
